Molecules are shown by their SMILES. Compounds without any hit were thinned out: in the full panel of roughly 83,000, 20% have a hit.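 Compound tested at a single concentration for 48 hours in 96-well plates; a percent growth value below 10 was scored as active.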 Unmarked numbers belong to inactive results. The source made the active and inactive calls.

The subject of this assay is HL-60(TB) leukemia. The experiment in a line: NCI-60 one-dose screen, 48 h (100 = growth as untreated, 0 = no growth, -100 = all killed). As to conditions: 10 µM unless noted.
With `Oc1ccc2c(c1)CCc1ccccc1-2`, the growth was 103%. Then `CCNc1nc2c(cnn2C)c(=O)[nH]1`, with 94.3%; and `O=C(/C(=C/c1ccc([N+](=O)[O-])cc1)SCc1ccc(F)cc1)c1ccc(F)cc1`, with 68.8%. Consider `O=C(Oc1ccc(CO[N+](=O)[O-])cc1)c1ccccc1`, for which the growth is -45.9% (active). On to `CN(C)c1ccc(/C=C(\C#N)c2nc3ccccc3n2C)cc1`, for which the growth is 1.21% (active). As for `Cc1cc2nc3c(=O)[nH]c(=O)nc-3n(CC=O)c2cc1C`, the figure is -55.8% (active); as for `CC(C)CCSc1nc(-c2ccc(F)cc2)c(C#N)c(N2CCN(C)CC2)n1`, 73.8%; as for `COc1ccc(-c2ccc3cc(C(=O)Nc4ccc(O)c(C(=O)/C=C/c5cc(OC)c(OC)c(OC)c5)c4)ccc3c2)cc1`, 95.5%. On to `CCN(CC)CC(O)CNc1c2ccc(Cl)cc2nc2ccc(OC)cc12` (stereo not given), for which the growth is -0.864% (active). As for `CN1CCN(CC(=O)N(C)c2ccc(N=C(c3ccccc3)c3c(O)[nH]c4ccc([N+](=O)[O-])cc34)cc2)CC1`, the growth is 53.5%. Then `CCOC(=O)c1c(C)nc2c(c1N)/C(=C/c1cccs1)C(=O)N2c1ccc(OC)cc1`, with 90.2%; and `CCC(C)Nc1ccc(NC(C)CC)cc1` (stereo not given), with 57.5%; and `C[n+]1c2ccccc2c(Nc2ccc(NS(=O)(=O)CCCCN=C(N)N)cc2)c2ccc(N)cc21`, with 16.7%.

On to `OCCN1CCN(c2nc(Nc3ccc(-c4nc5ccccc5[nH]4)cc3)c3cn[nH]c3n2)CC1`, for which the growth is -65.8% (active). Then `COc1cc(-c2nc(N)n(CC(=O)Nc3ccc(/C(C)=N\O)cc3)n2)cc(OC)c1OC`, with 91.6%.

Values taken from PubChem BioAssay (NCI).
